The values that follow come from PubChem BioAssay (EPA / NIEHS).

A short description of assay [1]: ATG_CRE_CIS: Attagene CIS-FACTORIAL HepG2 Assay for human cAMP Responsive Element (CRE) binding protein 3 (AID 2282926). The conditions noted are these: HepG2 CRE cis-reporter, Attagene multiplexed mRNA; actives raise or lower the signal. In a few lines:
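Induced reporter mRNA from a CRE cis element, measured in HepG2 among many multiplexed units at 24 h. Detection used RT-PCR plus capillary electrophoresis of fluorescent fragments; DMSO served as negative control.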

Assay [2] deals with CCAAT/enhancer-binding protein beta (Homo sapiens) (UniProt P17676). Kind of assay: ATG_C_EBP_CIS: Attagene CIS-FACTORIAL HepG2 Assay for human CCAAT/Enhancer Binding Protein (C/EBP) beta (AID 2282927). The conditions noted are these: HepG2 Attagene cis-factorial transcription factor reporter; actives raise or lower the signal. The method in brief: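 Changes in reporter mRNA, rather than exogenous chimeric receptor activity, reflect native C/EBP signalling in transfected HepG2 cells dosed for 24 h; transcripts are detected by RT-PCR and capillary electrophoresis.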

Assay [3] can be described thus: ATG_CMV_CIS: Attagene CIS-FACTORIAL HepG2 Assay for human CMV (Internal Marker) (AID 2282928).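 Note: endpoint acts as a background internal control marker rather than a target.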 The conditions noted are these: HepG2 CMV promoter reporter, transcription factor profiling; actives raise or lower the signal. The method in brief:
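Readout: fluorescent reporter cDNA fragments separated by capillary electrophoresis after RT-PCR and HpaI cut. Cells: HepG2 carrying transfected cis-promoter reporter constructs, dosed 24 h. Endpoint serves as background internal-marker control, fit bidirectionally versus DMSO.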

A short description of assay [4]: ATG_DR4_LXR_CIS: Attagene CIS-FACTORIAL HepG2 Assay for human Liver X Receptor (LXR), DR4 submotif (AID 2282929). The conditions noted are these: HepG2 Attagene DR4 cis-reporter, mRNA transcription; actives raise or lower the signal. In a few lines:
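Cells were transfected with multiple reporter transcription units, exposed to chemicals for 24 hours, then lysed for RNA. Reporter mRNA induction was measured by RT-PCR with capillary electrophoresis detection and fitted in both directions relative to DMSO.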

Assay [5] deals with Aryl hydrocarbon receptor (Homo sapiens) (UniProt P35869). In words: ATG_Ahr_CIS: Attagene CIS-FACTORIAL HepG2 Assay for human Aryl Hydrocarbon Receptor (Ahr) (AID 2282930). The conditions noted are these: HepG2 AhR cis-factorial reporter transcription; actives raise or lower the signal. The method in brief: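 HepG2, transient MRTU (cis) transfection, 24 h exposure. RNA → cDNA → PCR → 6-FAM primer extension → HpaI 2 h 37 C → CE. Fit: bidirectional, DMSO baseline.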

Assay [6] is described as follows: ATG_AP_1_CIS: Attagene CIS-FACTORIAL HepG2 Assay for human Activator Protein 1 (AP-1) (AID 2282931). The conditions noted are these: HepG2 Attagene cis-factorial AP-1 reporter mRNA; actives raise or lower the signal. In a few lines:
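Endogenous transcription-factor activity in human HepG2 liver cells is read through a cis-promoter reporter transcript, sampled 24 h after dosing. Detection uses RT-PCR with capillary electrophoresis; values come from bidirectional fitting relative to DMSO.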

Assay [7] can be described thus: ATG_BRE_CIS: Attagene CIS-FACTORIAL HepG2 Assay for human Bone Morphogenetic Protein (BMP) Response Element (BRE) (AID 2282933). The conditions noted are these: HepG2 BMP response element reporter, Attagene transcription factor profiling; actives raise or lower the signal. In a few lines: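 A HepG2 multiplex reporter system measured inducible reporter mRNA 24 h post-dosing. Detection: RT-PCR, 6-FAM primer extension, HpaI digestion, capillary electrophoresis. Activity fitted bidirectionally relative to DMSO.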

Assay [8] deals with Retinoic acid receptor alpha (Homo sapiens) (UniProt P10276). In words: ATG_DR5_RAR_CIS: Attagene CIS-FACTORIAL HepG2 Assay for human Retinoic Acid Receptor Alpha (RARE), DR5 submotif (AID 2282934). The conditions noted are these: HepG2 Attagene cis-factorial RARE DR5 reporter, mRNA; actives raise or lower the signal. In a few lines:
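HepG2, transient cis-reporter transfection, 24 h exposure. mRNA readout: RT-PCR, FAM label, HpaI cut, capillary electrophoresis. DMSO baseline, gain/loss fitting.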

For assay [9], the target named is Transcription factor E2F1 (Homo sapiens) (UniProt Q01094). Kind of assay: ATG_E2F_CIS: Attagene CIS-FACTORIAL HepG2 Assay for human E2F Transcription Factor 1 (AID 2282935). The conditions noted are these: HepG2 Attagene cis-reporter, E2F reporter RNA transcripts; actives raise or lower the signal. The method in brief:
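Fluorescent RT-PCR products, digested with HpaI for 2 h at 37 C, are separated by capillary electrophoresis. Source RNA comes from transfected HepG2 cultures treated for 24 h.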

Assay [10] in a line: ATG_E_Box_CIS: Attagene CIS-FACTORIAL HepG2 Assay for human Enhancer Box (E-box) (AID 2282936). The conditions noted are these: HepG2 E-box cis-reporter transcription, actives raise or lower the signal. In a few lines: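 Fluorescent reporter fragments separated by capillary electrophoresis gave the signal; mRNA came from HepG2 cells transfected with cis-element reporters and treated 24 h. Curves fitted bidirectionally relative to DMSO controls.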

Assay [11] is described as follows: ATG_M_61_CIS: Attagene CIS-FACTORIAL HepG2 Assay for M61 Transcription Factor (Internal Marker) (AID 2282937). The conditions noted are these: HepG2 Attagene CIS-FACTORIAL M61 internal marker reporter; actives raise or lower the signal. In a few lines:
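Cells were transfected with reporter units under cis-regulatory promoters, treated with chemicals for 24 h, then lysed for RNA. Reporter transcripts were quantified by RT-PCR and capillary electrophoresis, and activity was fitted bidirectionally against DMSO.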

A short description of assay [12]: ATG_EGR_CIS: Attagene CIS-FACTORIAL HepG2 Assay for human Early Growth Response 1 (EGR1) (AID 2282938). The conditions noted are these: HepG2 Attagene CIS-FACTORIAL EGR reporter mRNA; actives raise or lower the signal. In a few lines:
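Endogenous TF activity in HepG2 liver cells was gauged through cis-promoter reporter constructs transiently transfected. After 24 h dosing, reporter mRNA was quantified by RT-PCR and capillary electrophoresis, and curves fitted in both directions versus DMSO.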

Assay [13] can be described thus: ATG_M_19_CIS: Attagene CIS-FACTORIAL HepG2 Assay for M19 Transcription Factor (Internal Marker) (AID 2282939). The conditions noted are these: HepG2 Attagene CIS-FACTORIAL M19 internal marker reporter; actives raise or lower the signal. The method in brief:
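Chemical-treated HepG2 (24 h) with MRTU constructs; reporter transcripts detected by fluorescent RT-PCR fragment analysis on capillary electrophoresis. Internal background marker, DMSO as baseline.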

A short description of assay [14]: ATG_ERE_CIS: Attagene CIS-FACTORIAL HepG2 Assay for Estrogen Response Element (ERE) (AID 2282940). The conditions noted are these: HepG2 ERE cis-reporter, Attagene RNA transcript; actives raise or lower the signal. The method in brief:
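Human liver cells (HepG2) bearing transiently transfected, promoter-regulated reporter units were exposed 24 h. Reporter mRNA induction was detected by capillary electrophoresis of labelled RT-PCR products and fitted bidirectionally to DMSO.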

Assay [15] is described as follows: ATG_Ets_CIS: Attagene CIS-FACTORIAL HepG2 Assay for human Erythroblast Transformation Specific (ETS) (AID 2282941). The conditions noted are these: HepG2 ETS cis-reporter transcription, actives raise or lower the signal. The method in brief:
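RT-PCR/capillary electrophoresis fluorescence read-out of reporter mRNA; HepG2 transient multi-reporter transfection; 24 h compound exposure; gain or loss of signal fitted bidirectionally relative to DMSO.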

Assay [16] concerns the target Hepatocyte nuclear factor 3-beta (Homo sapiens) (UniProt Q9Y261). In words: ATG_FoxA2_CIS: Attagene CIS-FACTORIAL HepG2 Assay for human Forkhead box A2 (FOXA2) (AID 2282942). The conditions noted are these: HepG2 cis-reporter transcription factor activity, 24 h; actives raise or lower the signal. In a few lines:
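Endogenous transcription factor activity was read in HepG2 cells carrying transiently transfected cis-promoter reporter units. After 24 h dosing, reporter mRNA was quantified by RT-PCR and capillary electrophoresis, and values fitted bidirectionally versus DMSO.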

The nature of assay [17]: ATG_GATA_CIS: Attagene CIS-FACTORIAL HepG2 Assay for human GATA Binding Protein (AID 2282944). The conditions noted are these: HepG2 GATA cis-element reporter, Attagene multiplex mRNA; actives raise or lower the signal. In a few lines: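 Transfected cis-reporter HepG2 cells were treated with chemicals for 24 hours. Total RNA was then converted to cDNA, amplified with reporter-specific primers and analysed by fluorescent capillary electrophoresis, using DMSO-treated wells as baseline.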

The nature of assay [18]: ATG_GLI_CIS: Attagene CIS-FACTORIAL HepG2 Assay for human Zinc Finger Protein GLI1 (AID 2282945). The conditions noted are these: HepG2, Attagene cis-factorial reporter mRNA, GLI element; actives raise or lower the signal. In a few lines: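 Bidirectional curve fits relative to DMSO, using reporter mRNA levels from RT-PCR plus capillary electrophoresis. Cells were HepG2 transiently carrying cis-regulated reporter constructs, harvested 24 h after dosing.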

Assay [19] is described as follows: ATG_AP_2_CIS: Attagene CIS-FACTORIAL HepG2 Assay for human Activator Protein 2 (AP-2) (AID 2282932). The conditions noted are these: HepG2 AP-2 cis-reporter, Attagene transcription factor profiling; actives raise or lower the signal. In a few lines: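 Transiently transfected HepG2 cells are exposed to chemical for 24 h. Reporter transcripts are then measured as fluorescence following RT-PCR and capillary separation, and gain- or loss-of-signal is fitted relative to DMSO.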

Assay [20] in a line: ATG_FoxO_CIS: Attagene CIS-FACTORIAL HepG2 Assay for human Forkhead box O (FoxO) (AID 2282943). The conditions noted are these: HepG2 Attagene cis-reporter, FoxO element, mRNA; actives raise or lower the signal. The method in brief: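 Human hepatoma HepG2 cells carry transiently introduced reporter transcription units controlled by cis promoter elements. Chemical treatment lasted 24 h, and mRNA signal was compared with DMSO.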

Structures are written as SMILES. The source made the active and inactive calls. Rule for the calls: active = hit-call score of the fitted dose curve at least 0.9, where 1 is the maximum; inactive = score below 0.9.

Chain of Aryl hydrocarbon receptor (Homo sapiens) (P35869 whole entry, looked up): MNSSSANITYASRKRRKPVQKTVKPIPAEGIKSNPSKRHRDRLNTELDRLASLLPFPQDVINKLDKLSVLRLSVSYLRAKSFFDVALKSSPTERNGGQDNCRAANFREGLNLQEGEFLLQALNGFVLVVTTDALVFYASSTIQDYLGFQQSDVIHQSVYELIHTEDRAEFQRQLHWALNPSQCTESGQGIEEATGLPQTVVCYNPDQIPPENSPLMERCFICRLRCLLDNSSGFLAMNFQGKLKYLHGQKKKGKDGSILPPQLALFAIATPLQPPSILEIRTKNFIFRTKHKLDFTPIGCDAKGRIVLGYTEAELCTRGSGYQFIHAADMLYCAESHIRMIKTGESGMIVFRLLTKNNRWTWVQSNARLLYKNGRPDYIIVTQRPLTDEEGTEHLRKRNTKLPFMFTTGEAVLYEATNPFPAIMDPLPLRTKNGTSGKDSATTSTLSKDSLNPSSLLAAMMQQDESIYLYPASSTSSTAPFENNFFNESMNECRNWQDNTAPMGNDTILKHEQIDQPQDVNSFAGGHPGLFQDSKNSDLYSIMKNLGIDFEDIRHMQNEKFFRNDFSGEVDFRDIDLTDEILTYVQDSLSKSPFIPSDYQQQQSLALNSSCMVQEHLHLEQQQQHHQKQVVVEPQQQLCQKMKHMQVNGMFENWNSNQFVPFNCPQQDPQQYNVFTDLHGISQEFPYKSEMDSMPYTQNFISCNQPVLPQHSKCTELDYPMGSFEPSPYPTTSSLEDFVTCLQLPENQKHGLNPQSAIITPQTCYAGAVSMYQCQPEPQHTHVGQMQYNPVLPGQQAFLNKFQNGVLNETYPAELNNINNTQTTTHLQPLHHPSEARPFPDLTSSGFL
Chain of Retinoic acid receptor alpha (Homo sapiens) (P10276 whole entry, looked up): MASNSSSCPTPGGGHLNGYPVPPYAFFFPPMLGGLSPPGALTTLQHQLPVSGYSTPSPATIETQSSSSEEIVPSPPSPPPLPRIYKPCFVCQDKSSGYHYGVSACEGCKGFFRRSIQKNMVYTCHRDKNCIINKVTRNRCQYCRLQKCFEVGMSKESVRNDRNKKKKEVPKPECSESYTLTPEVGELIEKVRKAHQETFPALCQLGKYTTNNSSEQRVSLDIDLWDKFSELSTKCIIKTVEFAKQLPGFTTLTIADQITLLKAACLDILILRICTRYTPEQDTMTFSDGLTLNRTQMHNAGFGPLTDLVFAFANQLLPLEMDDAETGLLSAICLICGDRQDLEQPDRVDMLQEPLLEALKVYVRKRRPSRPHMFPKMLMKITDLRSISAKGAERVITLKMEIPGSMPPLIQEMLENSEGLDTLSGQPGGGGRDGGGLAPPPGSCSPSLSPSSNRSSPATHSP
Chain of Hepatocyte nuclear factor 3-beta (Homo sapiens) (Q9Y261 whole entry, looked up): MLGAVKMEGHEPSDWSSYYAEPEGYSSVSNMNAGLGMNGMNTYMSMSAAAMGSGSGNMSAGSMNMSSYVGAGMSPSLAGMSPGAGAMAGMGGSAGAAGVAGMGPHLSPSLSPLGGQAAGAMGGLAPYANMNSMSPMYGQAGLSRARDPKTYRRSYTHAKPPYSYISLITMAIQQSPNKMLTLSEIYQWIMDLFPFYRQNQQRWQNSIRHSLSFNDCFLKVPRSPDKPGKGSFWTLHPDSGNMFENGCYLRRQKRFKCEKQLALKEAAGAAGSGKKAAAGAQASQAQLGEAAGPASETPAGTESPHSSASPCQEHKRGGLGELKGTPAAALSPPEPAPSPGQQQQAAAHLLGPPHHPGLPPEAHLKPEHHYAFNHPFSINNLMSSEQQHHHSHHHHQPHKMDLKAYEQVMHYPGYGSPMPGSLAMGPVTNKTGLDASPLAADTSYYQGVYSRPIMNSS
Chain of Transcription factor E2F1 (Homo sapiens) (Q01094 whole entry, looked up): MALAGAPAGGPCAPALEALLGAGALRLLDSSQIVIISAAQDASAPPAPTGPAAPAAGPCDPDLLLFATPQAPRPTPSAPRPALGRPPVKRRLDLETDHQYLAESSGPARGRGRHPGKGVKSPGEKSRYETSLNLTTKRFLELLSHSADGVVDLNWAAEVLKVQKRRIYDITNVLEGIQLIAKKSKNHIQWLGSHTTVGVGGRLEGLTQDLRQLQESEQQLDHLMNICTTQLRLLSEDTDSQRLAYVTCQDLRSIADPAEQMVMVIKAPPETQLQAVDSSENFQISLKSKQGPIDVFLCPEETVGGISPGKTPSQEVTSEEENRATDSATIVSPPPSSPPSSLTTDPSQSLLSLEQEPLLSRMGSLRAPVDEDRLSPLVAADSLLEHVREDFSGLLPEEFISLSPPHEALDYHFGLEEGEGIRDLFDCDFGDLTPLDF
Chain of CCAAT/enhancer-binding protein beta (Homo sapiens) (P17676 whole entry, looked up): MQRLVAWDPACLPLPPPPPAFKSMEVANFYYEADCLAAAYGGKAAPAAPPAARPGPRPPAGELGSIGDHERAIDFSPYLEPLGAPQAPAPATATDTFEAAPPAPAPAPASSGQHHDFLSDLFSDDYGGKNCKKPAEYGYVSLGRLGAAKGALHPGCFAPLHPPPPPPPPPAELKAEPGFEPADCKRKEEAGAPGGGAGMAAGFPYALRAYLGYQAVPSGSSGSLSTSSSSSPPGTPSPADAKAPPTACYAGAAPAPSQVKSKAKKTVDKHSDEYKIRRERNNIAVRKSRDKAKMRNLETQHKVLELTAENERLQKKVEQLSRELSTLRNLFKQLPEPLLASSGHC

`Cc1ccc(C2OC[C@@H]3OC(c4ccc(C)cc4)O[C@H]([C@H](O)CO)[C@@H]3O2)cc1` (stereo not given in full): the outcome in [1], in [2], in assay [3], in assay [4], in assay [5] and in [7] was inactive. Further, the result in assay [8], in [9], in assay [10], in [11], in assay [12] and in assay [13] was inactive. Besides, the molecule was called inactive in [14], in [15], in assay [16], in [17] and in [18]. Moreover, in [6], the concentration at half-maximal activity (AC50) was 142 µM (active).

Consider `C=C(C)[C@H]1CC=C(C)CC1`, for which the result in assay [1], in [2], in assay [3], in assay [4], in assay [5] and in [6] was inactive. The molecule was called inactive in assay [19], in [9], in assay [10], in assay [11], in assay [12] and in assay [13]. Further, the call in assay [14], in [15], in assay [16], in [20], in [17] and in [18] was inactive.

`COC=O`: the result in assay [1], in assay [2], in [3], in assay [4], in assay [5] and in assay [6] was inactive. Also, the result in assay [7], in [8], in assay [9], in assay [10], in [11] and in assay [12] was inactive. Moreover, the call in assay [13], in assay [14], in assay [15], in [16], in [20] and in assay [17] was inactive. Also, the molecule was called inactive in assay [18].

In the case of `CC(C)CC(O)Cc1ccccc1` (stereo not given), the outcome in assay [1], in assay [2], in assay [3], in assay [4], in [5] and in assay [6] was inactive. Moreover, the outcome in assay [7], in [8], in assay [9], in [10], in assay [11] and in assay [12] was inactive. The molecule was classed as inactive in assay [13], in assay [14], in assay [15], in assay [16], in assay [20] and in assay [17]. Also, the result in assay [18] was inactive.

Turning to `C=CC(=O)OCCC(=O)O`, the call in [1], in assay [2], in assay [3], in assay [4], in assay [6] and in assay [19] was inactive. Further, the call in assay [7], in assay [8], in [9], in [11], in assay [12] and in [13] was inactive. Besides, the molecule was called inactive in assay [14], in assay [15], in [16], in assay [20], in assay [17] and in [18].

Regarding `COC(=O)c1c(C)cc(O)c(C)c1O`, the outcome in [1], in assay [2], in [3], in assay [4], in assay [5] and in [6] was inactive. Moreover, the result in assay [7], in assay [8], in assay [9], in assay [10], in assay [11] and in [12] was inactive. The call in assay [13], in [14], in assay [16], in assay [20], in assay [17] and in assay [18] was inactive.

In the case of `C=C(C)C(=O)OCCOc1ccccc1`, the call in assay [1], in [2], in [3], in assay [4], in [6] and in assay [19] was inactive. Moreover, the outcome in [7], in assay [8], in assay [9], in assay [10], in assay [11] and in [12] was inactive. Also, the molecule was classed as inactive in assay [13], in assay [14], in assay [15], in [20], in assay [17] and in assay [18].

Turning to `N[C@H]1C(O)O[C@H](CO)[C@H](O)[C@@H]1O` (stereo not given in full), the molecule was classed as inactive in [1], in assay [2], in assay [3], in [4], in assay [6] and in [19]. Besides, the call in [7], in assay [8], in [9], in assay [11], in assay [13] and in [15] was inactive. The result in [16], in assay [20], in assay [17] and in assay [18] was inactive. Also, the concentration at half-maximal activity (AC50) in assay [14] was 39.9 µM (active).
